Hits are enriched below; roughly 3.2% of the tested compounds scored in any of these assays.
MEKK2 mut-MEK5: signal of MEK5 binding to mutant human MEKK2 PB1 domain. 290,000 compounds, 0.35% hits. bead flow cytometry, Alexa488-MEK5 binding to MEKK2 mutant. AID 1530. percent response, % at 10 µM; in the data active means percent response above about 24%, passing the limit was not always enough
CendR NRP1 mod: modulators of CendR peptide binding to human neuropilin-1 | O14786 | FAM-RPARPAR peptide binding to NRP-1, fluorescence polarization | inhibition, % at 25 µM | 360,000 compounds, 0.85% hits;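 active means inhibition or corrected inhibition above about 18%, plus a signal ratio from 0.5 to 1.5, limit read from the data, passing the limit was not always enough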
MEKK3 PB1 HTS: raises or lowers MEK5 binding to the human MEKK3 PB1 domain; Q99759; bead-based flow cytometry, Alexa488-MEK5 binding to MEKK3; actives lie on both sides; 0 = blocked by unlabeled MEK5, 100 = vehicle; binding response (% of control), % at 10 µM; 290,000 compounds, 1.4% hits; AID 1529;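 active means binding response more than 3 SD above or below the average of its plate-row segment, actives on both sides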;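 further: Alexa488 bead fluorescence after subtracting the streptavidin-only scavenger bead signal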
Target sequence (Q99759 whole entry, looked up, the tested form may be a part): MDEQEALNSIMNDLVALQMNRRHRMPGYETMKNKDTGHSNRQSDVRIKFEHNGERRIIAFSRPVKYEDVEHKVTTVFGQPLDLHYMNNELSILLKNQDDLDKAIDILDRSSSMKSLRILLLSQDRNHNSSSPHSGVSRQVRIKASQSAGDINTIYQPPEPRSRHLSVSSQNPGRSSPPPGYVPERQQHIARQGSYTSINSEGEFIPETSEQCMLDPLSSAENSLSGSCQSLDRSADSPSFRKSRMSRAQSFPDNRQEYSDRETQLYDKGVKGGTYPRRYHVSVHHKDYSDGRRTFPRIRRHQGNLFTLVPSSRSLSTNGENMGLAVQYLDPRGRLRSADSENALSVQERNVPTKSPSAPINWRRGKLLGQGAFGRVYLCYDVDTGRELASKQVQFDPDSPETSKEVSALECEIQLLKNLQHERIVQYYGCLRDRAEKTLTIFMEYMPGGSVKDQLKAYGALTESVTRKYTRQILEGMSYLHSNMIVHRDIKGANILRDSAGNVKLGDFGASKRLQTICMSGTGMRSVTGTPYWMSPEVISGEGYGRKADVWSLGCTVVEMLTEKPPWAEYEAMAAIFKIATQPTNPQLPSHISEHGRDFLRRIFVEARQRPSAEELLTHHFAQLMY
SKN-1 inh: blocks SKN-1 activity in C. elegans; C. elegans VP596 Pgst-4::GFP/RFP ratio, acrylamide-induced, 24 h; 360,000 compounds, 0.49% hits; inhibition, % at 21.8 µM; AID 624304;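 active means interference check ratio from 0.5 to 1.5 plus GFP to RFP signal ratio inhibition reaching or exceeding a fixed threshold, cut at about 30% in these data, passing the limit was not always enough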
MEKK2wt PB1 HTS: raises or lowers MEK5 binding to wildtype human MEKK2 PB1 domain. 290,000 compounds, 1.1% hits. binding response (% of control), % at 10 µM. AID 1531. bead flow cytometry, Alexa488-MEK5 binding to MEKK2 WT; actives lie on both sides; in the data active means binding response below about 67% or above about 130%
MEKK2wt confirm: raises or lowers MEK5 binding to wildtype human MEKK2, retest; shares compounds with MEKK3 PB1 HTS; bead flow cytometry, Alexa488-MEK5 binding to MEKK2 WT; actives lie on both sides; binding response (% of control), % at 10 µM; 5,900 compounds, 2.4% hits; AID 1892; in the data active means binding response below about 16% or above about 210%; inactive means in between
MEKK2mut-MEK5: signal of MEK5 binding to mutant human MEKK2, retest; shares compounds with MEKK3 PB1 HTS; bead flow cytometry, Alexa488-MEK5 binding to MEKK2 mutant; percent response, % at 10 µM; 5,900 compounds, 2% hits; in the data active means percent response mostly above about 71%, no sharp cut-off; inactive means mostly below about 38%;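 further: higher means compound restores mutant binding toward wildtype level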
MEKK3 confirm: MEKK3-MEK5 PB1 inhibition, single concentration confirmation; shares compounds with MEKK3 PB1 HTS; bead flow cytometry, Alexa488-MEK5 binding to MEKK3; hits give low values; binding response (% of control), % at 10 µM; AID 1894; 5,900 compounds, 1.8% hits;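 active means binding response below 72% of control, or above a set upper limit, though filed actives all read lower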;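 further: 100% = DMSO only wells and 0% = binding blocked by excess unlabeled MEK5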
* = called active by the depositor; [ ] = another dose, or the depositor's remark.

Results for CC(NC(=O)C(=O)NCCC1=CCCCC1)c1ccccc1 (stereo not drawn) ?
MEKK2 mut-MEK5: 0; CendR NRP1 mod: 8; MEKK3 PB1 HTS: 139*; SKN-1 inh: 3; MEKK2wt PB1 HTS: 105; MEKK2wt confirm: 98; MEKK2mut-MEK5: -2; MEKK3 confirm: 98

How did COc1ccc(C(CNC(=O)c2ccc(C)c(S(=O)(=O)Nc3ccccc3OC)c2)N2CCCC2)cc1 (stereo not drawn) do in these assays?
MEKK2 mut-MEK5: 29*; CendR NRP1 mod: -26; MEKK3 PB1 HTS: 112; SKN-1 inh: 18; MEKK2wt PB1 HTS: 154*; MEKK2wt confirm: 162; MEKK2mut-MEK5: 44; MEKK3 confirm: 114

What do the screens show for `COc1cccc(C(=O)NC(=S)Nc2ccc(N(C)C)cc2)c1`?
MEKK2 mut-MEK5: 2; CendR NRP1 mod: -4; MEKK3 PB1 HTS: 141*; SKN-1 inh: 2; MEKK2wt PB1 HTS: 106; MEKK2wt confirm: 116; MEKK2mut-MEK5: 9; MEKK3 confirm: 104

Results for COc1ccc(-c2nc(C(=O)NCCCN3CCOCC3)cc3c2[nH]c2ccccc23)cc1OC ?
MEKK2 mut-MEK5: 15; CendR NRP1 mod: -3; MEKK3 PB1 HTS: 105; SKN-1 inh: 1; MEKK2wt PB1 HTS: 137*; MEKK2wt confirm: 150; MEKK2mut-MEK5: 24; MEKK3 confirm: 110

What do the screens show for `CCOc1ccc(-c2nnc(-c3ccc(OC)cc3)o2)cc1`?
MEKK2 mut-MEK5: -3; CendR NRP1 mod: 6; MEKK3 PB1 HTS: 104; SKN-1 inh: 3; MEKK2wt PB1 HTS: 97

How did CC(C)(c1ccccc1)c1ccc(OCCCN2CCNCC2)cc1 do in these assays?
MEKK2 mut-MEK5: 15; CendR NRP1 mod: 10; MEKK3 PB1 HTS: 113; SKN-1 inh: 9; MEKK2wt PB1 HTS: 150*; MEKK2wt confirm: 125; MEKK2mut-MEK5: 10; MEKK3 confirm: 105

Results for CC1(C)CC(=O)c2sc(NC(=O)c3ccco3)nc2C1 ?
MEKK2 mut-MEK5: 16; CendR NRP1 mod: -9; MEKK3 PB1 HTS: 109; SKN-1 inh: 10; MEKK2wt PB1 HTS: 109

What do the screens show for `COc1ccc(N2CCN(CCCNC(=O)CN3CCN(Cc4ccccc4C)C3=O)CC2)cc1`?
MEKK2 mut-MEK5: 14; CendR NRP1 mod: 4; MEKK3 PB1 HTS: 105; SKN-1 inh: -16; MEKK2wt PB1 HTS: 143*; MEKK2wt confirm: 171; MEKK2mut-MEK5: 42; MEKK3 confirm: 103

Results for O=C1NC[C@H](CCCCN2C[C@H](Cc3ccc(O)cc3)N(Cc3ccccc3)C(=O)C2=O)N(CC2CCCCC2)C1=O ?
CendR NRP1 mod: -9; SKN-1 inh: 32

What do the screens show for `COc1ccc(-c2csc(Nc3ccc(C)cn3)n2)cc1OC`?
MEKK2 mut-MEK5: 8; CendR NRP1 mod: 14; MEKK3 PB1 HTS: 143*; SKN-1 inh: -1; MEKK2wt PB1 HTS: 142; MEKK2wt confirm: 111; MEKK2mut-MEK5: 1; MEKK3 confirm: 101

How did Cc1ccc(C(=O)C[n+]2cc(Br)cc(Br)c2)cc1[N+](=O)[O-] do in these assays?
MEKK2 mut-MEK5: 51*; CendR NRP1 mod: 2; MEKK3 PB1 HTS: 104; SKN-1 inh: 5; MEKK2wt PB1 HTS: 101; MEKK2wt confirm: 111; MEKK2mut-MEK5: 2; MEKK3 confirm: 98

How did COc1cc(-c2csc(CCn3nc(C)cc3C)n2)cc(OC)c1OC do in these assays?
MEKK2 mut-MEK5: active; CendR NRP1 mod: 4; MEKK3 PB1 HTS: 122; SKN-1 inh: -7; MEKK2wt confirm: 99; MEKK2mut-MEK5: -3; MEKK3 confirm: 97

How did CCC(/C=C1\Sc2ccc(OC)cc2N1CCO)=C\c1sc2ccc(OC)cc2[n+]1CCO do in these assays?
MEKK2 mut-MEK5: -27; CendR NRP1 mod: -20; MEKK3 PB1 HTS: 36*[inhibitor]; SKN-1 inh: 88; MEKK2wt PB1 HTS: 1.0*[inhibitor]; MEKK2wt confirm: 1.0*[inhibitor]; MEKK2mut-MEK5: -35; MEKK3 confirm: 39*

What do the screens show for `Cc1nnc(SCC(N)=O)n1CCc1ccccc1`?
MEKK2 mut-MEK5: 2; CendR NRP1 mod: -1; MEKK3 PB1 HTS: 136*; SKN-1 inh: 5; MEKK2wt PB1 HTS: 110; MEKK2wt confirm: 97; MEKK2mut-MEK5: -2; MEKK3 confirm: 100

How did CCCC(=O)N1CCC1(C)C(=O)NS(=O)(=O)c1cccc(Cl)c1 (stereo not drawn) do in these assays?
CendR NRP1 mod: 2; SKN-1 inh: 5

What do the screens show for `CNC[C@H](CC1CCCCC1)NC[C@H](CO)NCCc1cccc(C(F)(F)F)c1`?
MEKK2 mut-MEK5: 6; CendR NRP1 mod: 4; MEKK3 PB1 HTS: 104; SKN-1 inh: -14; MEKK2wt PB1 HTS: 152*; MEKK2wt confirm: 156; MEKK2mut-MEK5: 39; MEKK3 confirm: 109

Results for COc1ccc(-c2coc3cc(O)cc(O)c3c2=O)cc1OC ?
MEKK2 mut-MEK5: 30; CendR NRP1 mod: 14; MEKK3 PB1 HTS: 132*; SKN-1 inh: 3; MEKK2wt PB1 HTS: 116; MEKK2wt confirm: 105; MEKK2mut-MEK5: -4; MEKK3 confirm: 104

Results for Cc1nn(C)c(C)c1NC(=O)CSc1nc(Cc2ccccc2)nc2c1cnn2-c1ccccc1 ?
MEKK2 mut-MEK5: -9; CendR NRP1 mod: -26; MEKK3 PB1 HTS: 74*[inhibitor]; SKN-1 inh: 7; MEKK2wt PB1 HTS: 81; MEKK2wt confirm: 101; MEKK2mut-MEK5: 3; MEKK3 confirm: 100

Results for CC1CN=C(NS(=O)(=O)c2ccccc2)N1 (stereo not drawn) ?
CendR NRP1 mod: -10; SKN-1 inh: -11

How did COc1ccc(NS(=O)(=O)c2cc(NC(=O)Cc3c(F)cccc3Cl)ccc2OC)cc1 do in these assays?
CendR NRP1 mod: 10; SKN-1 inh: 30

What do the screens show for `COc1ccc(/C=N/NC(=S)NC2CCS(=O)(=O)C2)cc1OC` (stereo not drawn)?
MEKK2 mut-MEK5: 12; CendR NRP1 mod: 11; MEKK3 PB1 HTS: 123*; SKN-1 inh: 10; MEKK2wt PB1 HTS: 117; MEKK2wt confirm: 103; MEKK2mut-MEK5: -1; MEKK3 confirm: 99

Results for Cc1ccc(SCC(=O)NCC2CCCO2)cc1 (stereo not drawn) ?
MEKK2 mut-MEK5: -10; CendR NRP1 mod: 8; MEKK3 PB1 HTS: 96; SKN-1 inh: 5; MEKK2wt PB1 HTS: 94

Results for CCOCCCNCC(O)c1ccccc1 (stereo not drawn) ?
MEKK2 mut-MEK5: 2; CendR NRP1 mod: 0; MEKK3 PB1 HTS: 162*; SKN-1 inh: 12; MEKK2wt PB1 HTS: 116; MEKK2wt confirm: 94; MEKK2mut-MEK5: -10; MEKK3 confirm: 96

From PubChem
